High-throughput results from PubChem BioAssay.
Most compounds without a hit are left out; they make up all but 4.7% or so of the library.
D1 potentiator = enhances dopamine response at the human D1 receptor; P21728; HEK293 TREx D1 cells, calcium flux, dopamine EC20 potentiation; potentiation, % at 10 µM; 360,000 tested, 0.036% active; AID 504651; in the data active means potentiation above about 30%; further: 0% is about no effect
Target sequence (P21728 whole entry, looked up): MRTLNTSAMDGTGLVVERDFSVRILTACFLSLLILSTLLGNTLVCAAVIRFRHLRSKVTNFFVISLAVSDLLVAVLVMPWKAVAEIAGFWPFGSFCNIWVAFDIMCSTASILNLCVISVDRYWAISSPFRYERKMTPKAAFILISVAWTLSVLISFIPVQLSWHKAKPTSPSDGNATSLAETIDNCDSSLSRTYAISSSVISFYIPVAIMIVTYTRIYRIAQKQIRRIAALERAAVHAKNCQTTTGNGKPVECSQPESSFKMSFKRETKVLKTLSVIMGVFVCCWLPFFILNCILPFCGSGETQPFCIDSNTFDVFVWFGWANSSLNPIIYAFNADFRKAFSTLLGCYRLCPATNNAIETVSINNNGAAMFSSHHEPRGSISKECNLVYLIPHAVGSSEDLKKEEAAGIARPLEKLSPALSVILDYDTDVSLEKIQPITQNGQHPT
TRHR ag = TRH receptor (human) agonism; 360,000 tested, 0.18% active; TRHR cells, calcium flux fluo-8, FDSS agonist mode; AID 493084; activation, % at 2 µM; further: 0% is about no effect
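TRHR-expressing cells, plated overnight in medium with 10% serum, were loaded with fluo-8 calcium dye at room temperature. After a 10 s baseline, library compound was pin-added and calcium release was recorded kinetically (ex 480/em 530) as agonist response.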
D1 antag = blocks dopamine activation of the human D1 receptor; P21728; HEK293 TREx D1 cells, calcium flux, dopamine EC80; hits give low values; activity change, negative = inhibition, % at 10 µM; 360,000 tested, 3.2% active; AID 504652; in the data active means activity change below about -30%; further: on the % scale 0 is the no-effect control and ±100 the full control effect
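Calcium flux readout: force-coupled, inducible Hek293 Trex D1 line, cells induced overnight at 30 C with tetracycline, dye-loaded 30–90 min at RT. Antagonism scored against EC80 dopamine challenge given 180 s after compound.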
TRHR PAM = TRH receptor (human) allosteric enhancement | P34981 | TRHR cells, fluo-8 calcium fluorescence, EC20 TRH enhancement | enhancement, % at 2 µM | 360,000 tested, 0.66% active; in the data active means enhancement above about 30%; further: 0% is about no effect
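TRHR-expressing cells loaded with fluo-8 calcium dye were read kinetically (ex 480/em 530) during compound addition, then stimulated with an EC20 of TRH (10 nM final). Enhancement of the Gq-mediated intracellular calcium response was scored.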
D1 ag = human D1 receptor agonism; P21728; HEK293 T-REx D1 cells, calcium flux, agonist mode; activation, % at 2 µM; 360,000 tested, 1% active; AID 504660; further: 0% is about no effect
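Tetracycline-induced HEK293 TREx D1 cells, force-coupled to calcium signalling, were dye-loaded with a no-wash calcium kit. Compound was pin-added after a 10 s baseline. Fluorescence was read kinetically at 1 cycle/s for 180 s, with calcium rises flagged as agonism.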
* hit, by the source's call; ! = not active in a repeat. Unless noted, no stated cut-off is given here; in the data, active means activation above about 30%; inactive means the rest.

How did COc1cc(NC(=O)C2CC(c3c(F)cccc3Cl)=NO2)cc(OC)c1OC (stereo unspecified) do in these assays?
D1 potentiator: -6.9; TRHR ag: -1.1; D1 antag: -38.6*; TRHR PAM: 1.8; D1 ag: 19.9

How did Cc1n[nH]c(C)c1S(=O)(=O)N1CCCC(C(=O)N2CCN(c3ccc(Cl)cc3)CC2)C1 (stereo unspecified) do in these assays?
D1 potentiator: -7.1; TRHR ag: -0.5; D1 antag: -48.3*; TRHR PAM: 5.9; D1 ag: 19.1

How did CCOC(=O)C1C(c2cccc(Cl)c2Cl)NC(=O)NC1(O)C(F)(F)F (stereo unspecified) do in these assays?
D1 potentiator: -4.2; TRHR ag: 0.5; D1 antag: -58.5*; TRHR PAM: 8.7; D1 ag: -3.4

Results for Cc1ccc(O)c(CNc2cnc3ccccc3c2)c1 ?
D1 potentiator: -4.3; TRHR ag: 0.5; D1 antag: -30.7*; TRHR PAM: 1.9; D1 ag: 11.0

Results for COc1ccc(CNC(=O)COC(=O)Cc2ccc(Cl)cc2Cl)cc1 ?
D1 potentiator: -4.0; TRHR ag: -2.0; D1 antag: -47.1*; TRHR PAM: 3.3; D1 ag: 16.8

Results for CN(C)CCC1CCN(c2cc(C#N)c(C#N)cc2[N+](=O)[O-])CC1 ?
D1 potentiator: -1.6; TRHR ag: 0.8; D1 antag: -6.1; TRHR PAM: 1.9; D1 ag: 4.9

How did COc1ccc(-c2cc(C(=O)NCc3ccc(F)cc3)c3c(-c4ccc(F)cc4)[nH]nc3n2)cc1OC do in these assays?
D1 potentiator: 0.8; TRHR ag: 0.5; D1 antag: -2.1; TRHR PAM: -1.8; D1 ag: -1.1

Results for COCCn1c(C)cc(O)c(C(c2ccccc2Cl)N2CCN(c3ccccc3)CC2)c1=O (stereo unspecified) ?
D1 potentiator: -0.5; TRHR ag: 0.3; D1 antag: -1.1; TRHR PAM: -0.6; D1 ag: 1.0

How did CC1(C)CC(=O)C(N=Nc2ccc(F)cc2)=C(O)C1 do in these assays?
D1 potentiator: -5.3; TRHR ag: -0.2; D1 antag: -42.2*; TRHR PAM: 3.7; D1 ag: 3.4

Results for CCCNC(=O)c1cnc2sc(N3CCCCCC3)nn2c1=O ?
D1 potentiator: -5.2; TRHR ag: 0.2; D1 antag: -11.3; TRHR PAM: -3.8; D1 ag: 1.4

What do the screens show for `CCc1nc(SCC(=O)Nc2ccc3c(c2)OCCO3)c2oc3ccccc3c2n1`?
D1 potentiator: 5.3; TRHR ag: -0.1; D1 antag: -33.7*; TRHR PAM: 2.5; D1 ag: 2.4

How did NS(=O)(=O)c1ccc(CCNc2ncnc3c2cnn3-c2cccc(Cl)c2)cc1 do in these assays?
D1 potentiator: -4.0; TRHR ag: -0.1; D1 antag: -63.7*; TRHR PAM: 1.8; D1 ag: -0.1

What do the screens show for `COc1cccc(NS(=O)(=O)c2ccc3c(c2)CCCN3C(=O)C2CCC2)c1`?
D1 potentiator: -6.8; TRHR ag: -0.1; D1 antag: -52.2*; TRHR PAM: 2.4; D1 ag: 7.9

How did CCCC(=O)n1nc(-c2cccnc2)nc1NCc1ccccc1 do in these assays?
D1 potentiator: -3.8; TRHR ag: -0.1; D1 antag: -42.5*!; TRHR PAM: -1.0; D1 ag: 1.2

How did O=C(CCn1cncn1)N1CCCC(N2CCN(c3cccc(C(F)(F)F)c3)CC2)C1 (stereo unspecified) do in these assays?
D1 potentiator: -4.3; TRHR ag: 0.3; D1 antag: -44.5*; TRHR PAM: -0.2; D1 ag: 0.2

What do the screens show for `COc1cc(NC(=O)C(OC(=O)CNC(=O)c2ccccc2)c2ccccc2)cc(OC)c1` (stereo unspecified)?
D1 potentiator: 10.9; TRHR ag: -1.0; D1 antag: 21.5; TRHR PAM: 3.9; D1 ag: 2.0

How did Cc1oc(-c2ccccc2F)nc1CS(=O)(=O)CC(=O)NCCCN1CCN(C)CC1 do in these assays?
D1 potentiator: -8.9; TRHR ag: -0.1; D1 antag: 15.2; TRHR PAM: -7.0; D1 ag: 3.4

Results for COc1ccc(OC)c(C2=C[N+](=O)C(C)(C)C(C)(C)N2[O-])c1 ?
D1 potentiator: 54.0*; TRHR ag: 0.0; D1 antag: -11.7; TRHR PAM: 7.8; D1 ag: 4.5

Results for COc1cccc(NC(=O)Cn2c(=O)n(-c3ccc(CC(=O)NCC4CCCO4)cc3)c(=O)c3ccccc32)c1 (stereo unspecified) ?
D1 potentiator: 1.3; TRHR ag: 0.1; D1 antag: -3.0; TRHR PAM: -2.9; D1 ag: 1.8

Results for Nc1nonc1-n1nnc(C(=O)N/N=C/c2ccc(F)cc2)c1-c1ccc2c(c1)OCO2 ?
D1 potentiator: 3.1; TRHR ag: 0.1; D1 antag: 7.3; TRHR PAM: 4.5; D1 ag: 2.1

What do the screens show for `O=C(NCCc1ccccc1)/C(=C\c1ccc([N+](=O)[O-])cc1)NC(=O)c1ccco1`?
D1 potentiator: -2.6; TRHR ag: -0.5; D1 antag: -38.1*; TRHR PAM: -8.6; D1 ag: 5.9

Results for C#CCOCCOCCOCCNc1nc(N2CCN(C(=O)CCCCCCCCCCNC(=O)Cn3cc(CCCCCN)nn3)CC2)nc(N2CCN(C(=O)CCCCCCCCCCNC(=O)[C@H](CO)n3cc(CCCCCN)nn3)CC2)n1 ?
D1 potentiator: 13.9; TRHR ag: 13.4; D1 antag: 66.0; TRHR PAM: -2.0; D1 ag: 84.8*

Results for CN(C)S(=O)(=O)c1ccc2c(c1)N(CC(=O)Nc1cccc(C(F)(F)F)c1)C(=O)CS2 ?
D1 potentiator: 0.1; TRHR ag: 0.4; D1 antag: 18.4; TRHR PAM: -1.6; D1 ag: 1.6

Results for Cc1ccc(CSc2nc3cccnc3n2Cc2ccc(C(=O)NC3CCCCC3)cc2)cc1 ?
D1 potentiator: -1.8; TRHR ag: 0.9; D1 antag: 3.7; TRHR PAM: 0.6; D1 ag: 6.1

What do the screens show for `COc1ccccc1NC(=O)CSc1ncn[nH]1`?
D1 potentiator: 2.4; TRHR ag: -0.5; D1 antag: 4.0; TRHR PAM: 8.7; D1 ag: 6.4

How did Cc1cnn(-c2cc(N/N=C/c3cccc(F)c3)ncn2)c1 do in these assays?
D1 potentiator: -8.8; TRHR ag: -3.2; D1 antag: 2.3; TRHR PAM: 35.8*; D1 ag: 0.4

How did CC(C)N(Cc1ccccc1)S(=O)(=O)c1ccc(-c2cc(C(F)(F)F)on2)s1 do in these assays?
D1 potentiator: -1.3; TRHR ag: 1.2; D1 antag: -8.9; TRHR PAM: -1.1; D1 ag: 19.8

Results for CCCNS(=O)(=O)c1ccc(Oc2ncc(C(F)(F)F)cc2Cl)cc1 ?
D1 potentiator: -9.1; TRHR ag: 5.2; D1 antag: -5.7; TRHR PAM: -0.5; D1 ag: 46.5*

What do the screens show for `CCN(CC)c1ccc(/C=C2/C(=O)ON=C2C)cc1`?
D1 potentiator: -9.2; TRHR ag: 10.0; D1 antag: -13.6; TRHR PAM: 1.5; D1 ag: 14.9
